# Experimental data as given in PubChem BioAssay (NCI).
# Compounds without any hit were thinned out: in the full panel of roughly 79,000, 15% have a hit. Unmarked numbers belong to inactive results. The source made the active and inactive calls. No stated cut-off is given here; in the data, active means growth inhibition above about 70%; inactive means the rest.
# What was measured:
# [1] = NCI Yeast Anticancer Drug Screen. Data for the rad50 strain (AID 155);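 further: 0% = growth of vehicle-only cultures of the same strain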; conditions: S. cerevisiae rad50 strain growth inhibition, hits give high values
# Procedure, shortened: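 Compounds were tested on a yeast strain with an engineered DNA damage repair alteration; the reported value is growth inhibition normalised to vehicle treatment.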
# [2] = NCI Yeast Anticancer Drug Screen. Data for the mec2-1 strain (AID 157); conditions: S. cerevisiae mec2-1 strain, hits give high values
# Procedure, shortened: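 mec2-1 yeast strain, carrying an alteration in DNA damage repair or cell cycle control, was exposed to compounds; growth inhibition was measured relative to vehicle-treated controls.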
# [3] = NCI Yeast Anticancer Drug Screen. Data for the sgs1 mgt1 strain (AID 161);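 further: 0% = growth of cultures given vehicle only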; conditions: S. cerevisiae sgs1 mgt1 strain, hits give high values
# Procedure, shortened: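 Growth of a repair-deficient yeast mutant was monitored after compound treatment and expressed as inhibition relative to vehicle-treated cultures.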
# [4] = NCI Yeast Anticancer Drug Screen. Data for the cln2 rad14 strain (AID 165);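 further: 0% = growth equal to vehicle treated cultures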; conditions: S. cerevisiae cln2 rad14 strain, hits give high values
# Procedure, shortened: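 Yeast carrying cln2 and rad14 alterations (cell cycle control and DNA damage repair) were exposed to compounds. Growth inhibition was measured against vehicle-treated controls.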
# [5] = NCI Yeast Anticancer Drug Screen. Data for the bub3 strain (AID 167); conditions: S. cerevisiae bub3 mutant strain, hits give high values
# Procedure, shortened: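 Growth of a checkpoint-deficient yeast mutant is measured after compound exposure. Values represent inhibition relative to vehicle.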
# [6] = NCI Yeast Anticancer Drug Screen. Data for the mlh1 rad18 strain (AID 175); conditions: S. cerevisiae mlh1 rad18 strain growth inhibition, hits give high values
# Procedure, shortened: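 Growth inhibition of the yeast strain was measured after compound exposure and expressed relative to vehicle-treated controls. The strain carries defined defects in DNA damage repair.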
# [7] = at 5.0 µM (retest, dose inferred, filed as 0.5)
# [8] = at 50.0 µM (retest, dose inferred, filed as 5.0)
Structure (SMILES),"growth inhibition [1, 7]","growth inhibition [1, 8]",growth inhibition ([1]; at 50.0 µM),"growth inhibition [2, 7]","growth inhibition [2, 8]",growth inhibition ([2]; at 50.0 µM),"growth inhibition [3, 7]","growth inhibition [3, 8]",growth inhibition ([3]; at 50.0 µM),"growth inhibition [4, 7]","growth inhibition [4, 8]",growth inhibition ([4]; at 50.0 µM),"growth inhibition [5, 7]","growth inhibition [5, 8]",growth inhibition ([5]; at 50.0 µM),"growth inhibition [6, 7]","growth inhibition [6, 8]",growth inhibition ([6]; at 50.0 µM)
CCOC(CCCl)OCC,0%,2%,7.35%,0%,4%,5.7%,-1%,1%,-2.9%,0%,-5%,89.2% (active),1%,-3%,2.35%,0%,3%,13.3%
O=C1C=CC(=O)N1c1ccc2c(c1)Cc1cc(Cl)ccc1-2,-48%,92% (active),13.6%,8%,96% (active),78.3% (active),-5%,93% (active),79.2% (active),-3%,27%,-72%,11%,82% (active),72.3% (active),26%,97% (active),68.9%
O=C(Nc1ccc(O)cc1O)c1ccccc1,2%,53%,85% (active),-15%,61%,76.7% (active),6%,82% (active),90.4% (active),7%,50%,72.3% (active),11%,46%,89.2% (active),3%,76% (active),85.1% (active)
CCCCCCCCCCCCOCC[N+](CCO)(CCO)Cc1ccccc1,99% (active),99% (active),99.3% (active),100% (active),99% (active),99.5% (active),99% (active),99% (active),99.2% (active),97% (active),99% (active),98.4% (active),97% (active),99% (active),99% (active),98% (active),99% (active),99.3% (active)
c1cc2c(c3c1CN(C1CCCCC1)CO3)OCN(C1CCCCC1)C2,2%,19%,-11%,4%,10%,-29.6%,6%,16%,32.1%,-12%,16%,-27.2%,5%,28%,65%,6%,10%,12.4%
COc1ccc(OC)c(/C=C2/C(=O)ON=C2C)c1,-14%,7%,42.4%,-11%,5%,54.4%,1%,27%,70% (active),0%,14%,22%,11%,23%,43.5%,8%,23%,22.7%
O=C(/C=C(\C(=O)c1ccccc1)N(/C(=C/C(=O)c1ccccc1)C(=O)c1ccccc1)c1ccccc1)c1ccccc1,2%,30%,92.2% (active),-3%,13%,88.8% (active),-5%,30%,90.8% (active),-2%,-21%,83.5% (active),0%,34%,88.4% (active),0%,12%,92.7% (active)
O=C1C=CC(=O)c2c(O)c(N3CCC[C@@H]3CO)c(Cl)c(O)c21,20%,65%,30.1%,30%,64%,41.5%,25%,52%,51.2%,19%,36%,30.2%,21%,29%,72.2% (active),26%,71% (active),4.25%
CCCSc1n[nH]c(=S)s1,-3%,5%,27%,2%,30%,53%,-1%,46%,73.1% (active),-10%,29%,32.6%,-6%,13%,52%,-1%,15%,41.7%
CN1CCN(C2=C(Cl)C3(OCCS3)C(F)(F)C2(F)F)CC1 (centres undefined),-1%,-42%,34.1%,26%,53%,34.2%,15%,58%,53.7%,1%,29%,49.2%,5%,22%,39.9%,20%,68%,48.1%
CCOC(=O)c1ccc(NC(=O)O/N=C(/Cl)CCl)cc1,-14%,99% (active),41.2%,-5%,95% (active),83.8% (active),-22%,50%,55.3%,-10%,78% (active),57.2%,-16%,43%,73.5% (active),-5%,79% (active),69%
COc1ccc(NC(=O)C(Cc2ccccc2)NC(C)=O)cc1 (centres undefined),9%,7%,48.6%,1%,-9%,-5.75%,-12%,-14%,3.15%,-5%,1%,-55.5%,-4%,-2%,9.7%,-1%,-25%,6.2%
Cc1ccccc1C1SCc2nc3ccccc3n21 (centres undefined),-9%,-7%,-17.1%,-3%,-4%,8.3%,-5%,1%,14.7%,-13%,-20%,75.3% (active),-4%,-1%,-6.4%,-9%,-9%,-25.1%
O=C(N/C(=C\c1ccccc1)C(=O)N1CCN(c2ccccc2)CC1)c1ccccc1,-9%,6%,90.2% (active),-4%,-2%,93.2% (active),-7%,7%,95.3% (active),-12%,0%,87.8% (active),-4%,10%,88.3% (active),0%,6%,91.7% (active)
CN(C)CC1CCC2=C(C1=O)C(c1ccc(Cl)c(Cl)c1)C1=C(CCC(CN(C)C)C1=O)O2 (centres undefined),14%,11%,75.5% (active),-4%,-13%,49.9%,-5%,19%,47.6%,6%,-3%,-17.2%,-5%,2%,3.75%,4%,1%,48.5%
CC1CCC(C(C)C)C(OC(=O)Nc2ccc(S(=O)(=O)N(C)C)cc2)C1 (centres undefined),25%,82% (active),96% (active),18%,92% (active),95.2% (active),46%,83% (active),96% (active),8%,82% (active),95.5% (active),29%,90% (active),92.5% (active),32%,88% (active),95.8% (active)
CC(C)(C)/C=N/NS(=O)(=O)c1ccccc1,-114%,-146%,-1%,-43%,-43%,-7.35%,-44%,-62%,2.5%,-50%,-61%,40.5%,-57%,-67%,-5.2%,-100%,-108%,4.65%
C/C=C(\C)CC/C=C/CO[Si](C)(C)C(C)(C)C,-19%,-19%,-4.15%,-2%,-19%,8.7%,-13%,13%,5.25%,11%,-4%,53.6%,7%,-11%,2.8%,-16%,-8%,5.75%
